Source: PubChem
An excerpt weighted towards active compounds, which were near 2.8% of everything screened.
Wee1 degr inh = Wee1 degradation inhibitors, primary screen, cell-based, HeLa, Wee1K328M-luciferase, luminescence; HeLa Luc-Wee1K328M stability; 100% = proteasome inhibitor MG132 effect; reporter increase, % at 5 µM; 1.2% of 220,000 active; AID 1321, 2008;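 active = activation above the mean of all tested compounds plus 3 SD, set per screening run, cut at about 8.8% in these data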;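 also: cells exposed to compound for 20 h before luminescence read; 0% = DMSO alone and 100% = MG132 at 30 µM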
p47phox inh = p47phox/p22phox peptide binding inhibitors, primary screen, biochemical, uHTS, NADPH oxidase regulatory subunit | Neutrophil cytosol factor 1 (Homo sapiens), P14598 | 0.53% of 220,000 active | fluorescence polarization, 2 h | inhibition, % at 24.7 µM;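 active = inhibition above about 30%, limit read from the data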;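 also: 0% = p47phox with labelled peptide and 100% = labelled peptide alone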
EP2 modulator = EP2 receptor modulators, cAMP readout, primary screen, cell-based, HTRF cAMP, PGE2 stimulation; EP2-expressing cells, cAMP HTRF FRET, PGE2 co-stimulation; induction, % at 25 µM; 0.83% of 260,000 active; AID 940, 2007;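 active = compounds whose cAMP rise, as percent of the full-agonist control response, exceeds 60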;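 also: rat C6 glioma line stably carrying human EP2 under a CMV promoter; the protocol text gives 20 µM as final concentration; 100% = response of wells given 1 µM PGE2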
Target sequence (P43116 whole entry, looked up): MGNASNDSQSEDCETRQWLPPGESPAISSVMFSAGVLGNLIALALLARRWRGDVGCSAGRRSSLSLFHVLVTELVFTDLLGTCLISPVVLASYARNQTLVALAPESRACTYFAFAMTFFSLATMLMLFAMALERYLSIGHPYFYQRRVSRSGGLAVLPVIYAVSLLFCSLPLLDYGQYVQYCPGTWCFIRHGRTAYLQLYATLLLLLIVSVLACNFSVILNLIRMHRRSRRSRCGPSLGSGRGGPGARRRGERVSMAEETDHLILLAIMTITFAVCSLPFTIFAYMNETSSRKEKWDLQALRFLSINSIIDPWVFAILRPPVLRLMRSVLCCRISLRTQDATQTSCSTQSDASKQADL
EP2 antag = human EP2 receptor antagonists, primary screen, TR-FRET cAMP, C6 glioma cells | Prostaglandin E2 receptor EP2 subtype (Homo sapiens), P43116 | C6 glioma cells expressing human EP2; cells stimulated with saturating PGE2 | inhibition, % at 25 µM | 0.52% of 260,000 active | AID 1422, 2008;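 active = percent inhibition above 40 after rounding to a whole number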;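 also: rat C6 glioma host cells with rolipram phosphodiesterase inhibitor present; the protocol text gives 20 µM as final concentration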
HSV augment = enhancers of HSV replication in host cells, fold increase, host cell viability; HSV replication augmentation in cells; AID 1956, 2009; 0.005% of 220,000 active; maximum fold increase; in the data active = maximum fold increase above about 1.5; tested in PC3 cells
Furin inhibitor = human furin inhibitors, primary screen, biochemical, fluorescence intensity | 0.061% of 220,000 active | purified furin, fluorogenic substrate cleavage | P09958 | inhibition, % at 20 µM or 30 µM; in the data active = inhibition above about 25%
Active calls of the source: *; i = inactive; . = not tested or not shown.

SMILES	Wee1 degr inh	p47phox inh	EP2 modulator	EP2 antag	HSV augment	Furin inhibitor
Cc1cccc(-c2cc3nc4c(c(N5CCOCC5)n3n2)CCCC4)c1	-3.3	-27.9	60.7*	7.4	i	-21.3
O=C(NCCNCc1cccc(F)c1)c1cccs1	.	.	-22.3	12.0	.	.
CCOC(=O)Cc1[nH]nc2c1C(c1ccccc1F)C(C#N)=C(N)O2 (centres undefined)	.	.	25.9	13.1	.	.
CC(C)=Cc1oc2ccc([N+](=O)[O-])cc2c1N1CCOCC1	2.6	1.3	64.0*	5.1	i	-25.0
CC(=O)c1ccc(NC(=O)c2sc3cccc(Cl)c3c2Cl)cc1	.	.	-12.9	28.0	.	.
N#Cc1c(-c2ccco2)nc(SCC(=O)Nc2ccc(S(N)(=O)=O)cc2)[nH]c1=O	-0.9	-6.5	51.5	11.7	.	-22.8
Cc1ccc(NC(=O)Cn2nnc3ccccc32)cc1	10.4*	-4.0	9.1	8.1	i	-18.8
COc1ccc(C(=O)Nc2cc(NC(=O)c3ccco3)ccc2OC)cc1	.	.	-10.7	13.3	.	.
Cc1cc(C2(c3ccc(O)c(C)c3)C(=O)Nc3ccccc32)ccc1O	2.6	-14.6	61.4*	6.4	i	-22.0
O=C(N/N=C/c1ccccn1)NC12CC3CC(CC(C3)C1)C2	10.0*	-2.1	-30.3	6.2	i	-13.3
O=C(CSc1ncccn1)Nc1cccc(Cl)c1Cl	.	.	-15.4	5.0	.	.
COc1cc(N=c2oc3c(C)ncc(CO)c3cc2C(N)=O)cc(OC)c1OC	-2.9	-2.1	-27.4	6.4	i	-17.9
Cc1sc(NC(=O)c2cccc(F)c2)nc1-c1ccc2c(c1)CCN2C(=O)C(C)C	.	.	-49.7	15.7	.	.
CCSc1nc2c(c(=O)n(C)c(=O)n2C)n1Cc1cccc2ccccc12	.	.	72.3*	13.4	.	.
Cc1cc(=O)[nH]c(SCC(=O)Nc2ccccc2C(N)=O)n1	.	.	-3.6	10.6	.	.
Cc1ccc2nc(-c3cccnc3)c(Nc3ccccc3C)n2c1	7.4	-5.7	21.1	3.6	i	-14.9
CN1CC(c2ccccc2)C2(SC(=S)N(Cc3ccco3)C2=O)C12C(=O)Nc1ccccc12 (centres undefined)	-0.3	-9.8	60.6*	8.7	i	-11.2
CC(C)COC(=O)CNc1n[nH]c(=S)[nH]c1=O	-1.8	2.4	-17.6	133.3*	.	-8.5
COc1ccc(C(=O)N2CCC(C(=O)c3ccc(F)cc3)CC2)cc1OC	.	.	7.5	5.9	.	.
Cc1sc2nc(SCc3ccc(C(=O)O)cc3)n(Cc3ccco3)c(=O)c2c1C	-3.1	-20.6	82.5*	5.7	i	-9.1
O=C(CSc1nnc(-c2cccs2)n1Cc1ccccc1)NCc1ccc2c(c1)OCO2	-3.1	-8.1	16.3	16.3	i	-10.3
Cc1ccn2c(Nc3ccccc3)c(-c3ccccn3)nc2c1	2.6	0.2	39.6	4.0	i	-9.4
CC(=O)c1ccc(NC(=O)CSc2nc(C(C)C)nc3sc(C)c(C)c23)cc1	.	.	28.2	6.4	.	.
COc1ccc(-c2nc(CC(=O)O)cs2)cc1	0.7	-13.4	17.2	11.8	i	-16.4
C/C(=C\c1ccccc1)C1C(C#N)=C(N)OC2=C1C(=O)CC(C)(C)C2 (centres undefined)	.	.	32.9	16.6	.	.
SMILES	Wee1 degr inh	p47phox inh	EP2 modulator	EP2 antag	HSV augment	Furin inhibitor
CCCN(Cc1ccccc1)C(=S)Nc1ccc(C(C)=O)cc1	0.6	-8.1	-2.4	4.6	i	-21.6
COc1ccc(NC(=O)N(C2CCCCC2)C(C)c2ccco2)c(OC)c1 (centres undefined)	-0.9	2.8	61.1*	6.8	i	-15.3
Cc1ccc(S(=O)(=O)N2CCN(C(=O)CCC(=O)NCc3ccc(F)cc3)CC2)cc1	9.4*	-9.5	0.0	6.5	i	-21.6
CCOc1cccc(C2C(C(=O)c3cccs3)=C(O)C(=O)N2Cc2ccncc2)c1 (centres undefined)	.	.	23.6	21.0	.	.
CCOC(=O)N1CCOCCOCCN(C(=O)CC)CCOCC1	.	.	-14.0	7.2	.	.
COc1ccc(-n2ncc3c2CCCC3NC(=O)Cc2ccc(OC)c(OC)c2)cc1 (centres undefined)	.	.	-48.5	5.1	.	.
Nc1ccccc1-c1n[nH]c(=S)s1	2.8	-1.5	0.4	66.8*	i	-25.5
N#CC(C(N)=O)=C1CCCCC1	3.0	75.2*	10.6	4.1	i	-3.5
